Source: PubChem BioAssay
hcDAF-12 act: activates DAF-12 receptor from parasite H. contortus | HEK293 hcDAF-12 lit1-tk-luc reporter, luminescence; 0% DMSO, 100% Δ7-dafachronic acid | activation, % at 6.8 µM | 370,000 compounds, 1.4% hits | AID 652067;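 active means activation above the mean of all tested compounds plus 3 SD, cut at about 5.5% in these data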;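 further: 100% = response to 3 µM Δ7-dafachronic acid high control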
DAX1 inh-1: inhibitors of human orphan nuclear receptor DAX1 (NR0B1). HEK293 Gal4-DAX1 luciferase reporter, luminescence. inhibition, % at 6.75 µM. AID 504766. P51843. 340,000 compounds, 0.99% hits;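 active means inhibition above the mean over all tested compounds plus 3 SD, cut at about 4.2% in these data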;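 further: 0% = DAX1-transfected cells with DMSO and 100% = empty-vector control cells with DMSO; inhibition shows as a rise in luminescence from relieved DAX1 repression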
Target sequence (P51843 207-470 limits assumed): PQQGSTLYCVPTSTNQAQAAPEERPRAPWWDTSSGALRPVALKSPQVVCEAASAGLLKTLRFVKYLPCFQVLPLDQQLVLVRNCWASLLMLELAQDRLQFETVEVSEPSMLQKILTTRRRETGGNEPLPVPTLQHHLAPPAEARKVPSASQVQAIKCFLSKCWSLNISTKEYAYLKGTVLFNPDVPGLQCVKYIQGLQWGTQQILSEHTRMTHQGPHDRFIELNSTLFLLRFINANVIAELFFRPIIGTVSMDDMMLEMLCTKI
hgDAF12 agonist: activates the H. glycines DAF-12 receptor ligand-binding domain; HEK293 GAL4-hgDAF12 UAS-luciferase reporter, agonist luminescence; normalized to butyrate control; activation, % at 6.8 µM; 370,000 compounds, 1.8% hits; AID 687014;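 active means activation above a cutoff set at the mean of all screened compounds plus 3 SD, cut at about 10% in these data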;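 further: 0% = DMSO wells and 100% = sodium butyrate wells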
DAX1 inh-2: DAX1 (NR0B1) inhibition, primary screen. HEK293T StAR-luciferase reporter, SF-1/DAX-1 repression relief. inhibition, % at 6.8 µM. 370,000 compounds, 1.1% hits. AID 652010;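 active means inhibition above the mean over all tested compounds plus 3 SD, cut at about 3.6% in these data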;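 further: 0% = DAX-1 cells with DMSO and 100% = cells lacking DAX-1 with DMSO; higher inhibition means more luminescence from relief of DAX-1 repression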
ssDAF-12 act: S. stercoralis DAF-12 activation, primary screen; activation, % at 6.8 µM; 370,000 compounds, 1% hits; HEK293 ssDAF-12/GRIP1 lit1-tk-luc reporter, luminescence; % of 3 µM dafachronic acid response;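 active means activation above the mean over all tested compounds plus 3 SD, cut at about 0.9% in these data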;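 further: 0% = DMSO-only wells and 100% = 3 µM delta7-dafachronic acid wells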
AHR act: activates the human aryl hydrocarbon receptor | P35869 | AHR-responsive luciferase reporter cells, luminescence | activation, % at 5 µM | 320,000 compounds, 2.5% hits; in the data active means activation above about 47%;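 further: 0% = vehicle wells and 100% = reference agonist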
Numbers without * were called inactive; nt = no result given. In the library only some 5.7% were active in any assay of this set; here they are far more common.

SMILES | hcDAF-12 act | DAX1 inh-1 | hgDAF12 agonist | DAX1 inh-2 | ssDAF-12 act | AHR act
Cc1cc(OCC(=O)N2CCCCCC2)ccc1[N+](=O)[O-] | 0 | 2 | 12* | 2 | 1 | 14
FC(F)(F)c1cccc(-c2cc3nc(NCCOc4ccccc4)ccn3n2)c1 | 4 | nt | 12* | -1 | -1 | nt
O=C(NCCc1ccccc1)c1cccc(Br)c1 | 1 | 1 | 6 | 1 | 0 | 0
O=C1N(c2ccccc2)C(c2ccc(Cl)cc2)N2CCCN12 (configuration not stated) | -2 | 0 | 0 | -1 | -1 | -1
C=CCc1cc(Cl)ccc1OCCNCCCOC | -2 | 7.1* | -1 | -1 | -2 | -3
Cc1ccc(/C=N/N2C(=O)c3ccccc3NC2c2ccc(C)cc2)cc1 (configuration not stated) | 4 | 1 | 10 | 2 | 0 | 50*
Cn1c(=O)c2c(-c3ccccc3)n(-c3ccccc3F)cc2n(C)c1=O | -1 | nt | -4 | -1 | -1 | nt
COc1ccc2c(c1)C(=NNC(=O)c1ccccn1)c1cc(OC)ccc1-2 | 3 | -1 | 3 | 0 | -1 | 52*
CCOC(=O)CN1C(c2ccccc2O)Nc2ccc(Br)cc2C1c1ccccc1 (configuration not stated) | 0 | 0 | -1 | 0 | -1 | 2
CS(=O)(=O)c1ccc2nc(NC(=O)CCS(=O)(=O)c3ccccc3)sc2c1 | -2 | 0 | -2 | 0 | -2 | 3
COc1cc(C(=O)N/N=C(\c2ccccc2)c2ccccn2)cc(OC)c1OC | -4 | -2 | -9 | -2 | -2 | 25
O=C(CCSc1ccc(Cl)cc1)N1CCOCC1 | 0 | 0 | 3 | 1 | -1 | 2
Cc1cnc(NC(=O)c2ccc(OCC3CCCO3)cc2)s1 (configuration not stated) | 5 | -3 | 9 | 2 | 0 | 12
CCOC(=O)c1cc(C#N)c(N2CCCNCC2)nc1C(F)(F)F | -1 | 1 | 0 | 0 | -1 | 0
O=C(Nc1nccs1)c1ccc([N+](=O)[O-])cc1 | 5 | 1 | 6 | 0 | 1.2* | 15
O=C1Nc2ccccc2O/C1=C\c1ccccc1Br | 3 | -1 | 3 | 0 | 0 | 53*
Cc1ccc(C(=O)N/C(=C\c2ccc(-c3cccc([N+](=O)[O-])c3)o2)C(=O)NC(C)(C)C)cc1 | 0 | -2 | -2 | -1 | 0 | 56*
Cc1nc2ccccn2c1C(=O)N/N=C/c1ccccc1Cl | -1 | 1 | 1 | 0 | -1 | 30
O=C(N/N=C/c1cn(-c2ccccc2)nc1-c1ccc2c(c1)OCCO2)c1ccncc1 | -1 | 0 | 10* | 1 | -1 | 12
CCOC(=O)c1oc2cc(O)cc(O)c2c(=O)c1OCc1ccccc1 | -1 | -1 | 0 | 0 | -2 | 0
O=c1cc(-c2cccc(F)c2)[nH]c2ccccc12 | 2 | 0 | -3 | 2 | 0 | 61*
O=C(NCc1ccc(F)cc1)c1c2c(nc3ccccc13)CCC2 | 3 | 0 | 4 | 4.5* | 0 | 8
CC(=O)Nc1ccc2nc3ccccc3nc2c1 | 4 | 1 | 5 | 1 | 0 | 5
CCc1ccc(C(=O)CSC2=C(C#N)C(c3ccco3)C(C(C)=O)=C(C)N2)cc1 (configuration not stated) | nt | nt | nt | nt | nt | 9
CNc1nc(C)nc(-n2nc(C)cc2C)n1 | 1 | -1 | 3 | 0 | -1 | 3
SMILES | hcDAF-12 act | DAX1 inh-1 | hgDAF12 agonist | DAX1 inh-2 | ssDAF-12 act | AHR act
N=C1C(=O)OCC1c1ccccc1NC(=O)Nc1ccccc1 (configuration not stated) | 4 | 7.1* | -1 | 1 | 0 | 15
CCN1CC=C2C(C#N)=C(N)C(C#N)(C#N)C(CCc3ccccc3)C2C1 (configuration not stated) | 3 | 0 | 1 | 0 | 1.0* | 47
O=c1oc2ccccc2cc1-c1nc2c(s1)CCc1ccccc1-2 | 2 | -1 | 3 | 0 | 0 | 71*
Nc1c(C(=O)Nc2ccc(F)cc2)sc2nc(-c3ccco3)ccc12 | -2 | 0 | 2 | -1 | 0 | 72*
Cc1nc(NC(=O)c2ccccc2)sc1-c1csc(Nc2ccc(Cl)cc2)n1 | nt | nt | nt | nt | nt | 59*
Cc1ccc(C(=O)CC(=O)c2cc(Cl)ccc2O)cc1 | 3 | 2 | 9 | 3 | 1.1* | 4
